Several values for one entry are separate records, joined by “and”; a condition that tells them apart may be missing. Equal entries are not always repeated. Records with an inconclusive call do not appear. Activity calls are given as the source filed them. Unless noted, the call rests on the fitted dose curve; in most records, active means well fitted curve in the direction sought with a large enough effect; inconclusive means small, poorly fitted or top-dose-only effect, or another doubt; inactive means no such curve, though single readings can be large; an effect the other way counts as inactive or inconclusive.
Columns and labels:
[1] = Cellular Toxicity (caspase-3) HepG2 (AID 654);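 further: cells exposed to compound for 16 hours before reading; 0% = DMSO alone and 100% = caspase signal from 100 µM tamoxifen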
Method in brief: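 HepG2 cells (1500/well) were treated 16 h at 37 °C in complete medium, then caspase 3/7 activity was read by Caspase-Glo luminescence. Data were normalized to DMSO and 100 uM tamoxifen; AC50 came from Hill-equation fits of qHTS concentration-response.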

[2] = Cellular Toxicity (caspase-3) Jurkat (AID 655);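 further: cells exposed to compound for 16 h at 37 °C before reading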
Method in brief: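 Caspase 3/7 activation is scored as increased luminescence in Jurkat cells cultured with compound for 16 hours in complete medium. AC50 values come from Hill fits of qHTS concentration-response data normalized to DMSO and 100 uM tamoxifen controls.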

[3] = Cellular Toxicity (caspase-3) HUV-EC-C (AID 656);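 further: 0% = DMSO basal and 100% = 100 µM tamoxifen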
Method in brief: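 Read-out: luminescence proportional to caspase 3/7 activity, measured 20 min after adding Caspase-Glo 3/7 reagent. Cells (HUV-EC-C) had received compound for 16 hr at 37°C. Increases relative to DMSO and 100 uM tamoxifen gave concentration-response AC50 values.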

[4] = Cellular Toxicity (caspase-3) SHSY5Y (AID 657)
Method in brief: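 Cells plated and incubated 5 h at 37 °C, dosed over a concentration range, incubated 16 h, then given Caspase-Glo 3/7 reagent for 1 h at room temperature before luminescence reading. Staurosporine (10 uM) defined full stimulation.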

[5] = Cellular Toxicity (caspase-3) BJ (AID 658);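 further: 0% = DMSO basal and 100% = 10 µM staurosporine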
Method in brief: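 Readout: Caspase-Glo 3/7 luminescence increase in BJ cells after 16 hr treatment at 37 °C. Staurosporine and tamoxifen served as positive controls; AC50 values came from Hill modelling of data normalized to DMSO and 10 uM staurosporine.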

[6] = Cellular Toxicity (caspase-3) MRC-5 (AID 659);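 further: 0% = DMSO basal and 100% = 10 µM staurosporine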
Method in brief: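 Concentration-dependent caspase 3/7 activation is measured in human normal lung fibroblasts (MRC-5) following 16-hour treatment. AC50 values come from standard Hill-equation modeling of luminescence normalized to DMSO and 10 uM staurosporine.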

[7] = Cellular Toxicity (caspase-3) Mesangial (AID 660);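 further: cells exposed to compound for 16 h before the caspase read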
Method in brief: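 Human renal glomerular mesangial cells, 1000/well, 5 h at 37 C before 16 h compound treatment. Caspase-Glo 3/7 luminescence after 20 min; normalized to DMSO and 100 uM tamoxifen, AC50 from Hill fit.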

[8] = Cellular Toxicity (caspase-3) SK-N-SH (AID 661);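 further: 0% = DMSO basal and 100% = 10 µM staurosporine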
Method in brief: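 Human SK-N-SH neuroblastoma cells, 1500/well, were exposed to compounds for 16 hours at 37 °C. Caspase-Glo 3/7 luminescence was normalized to DMSO (basal) and 10 uM staurosporine (100%), and AC50 came from a Hill fit.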

[9] = Cellular Toxicity (caspase-3) H-4-II-E (AID 663);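 further: cells exposed to compound for 16 hr before readout; 0% = DMSO basal and 100% = 100 µM tamoxifen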
Method in brief: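 Apoptosis induction is scored as increased luminescence from caspase 3/7 substrate cleavage in rat hepatoma H-4-II-E cells exposed to compound for 16 hr. Activity is scaled between DMSO and 100 uM tamoxifen.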

[10] = Cellular Toxicity (caspase-3) Hek293 (AID 664);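 further: cells exposed to compound for 16 h at 37 °C before readout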
Method in brief: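 HEK293 cells in complete medium treated 16 h at 37 °C, then Caspase-Glo 3/7 luminescence read after 20 min at room temperature. Normalized to DMSO and 100 uM tamoxifen; AC50 from Hill fit of concentration-response.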

[11] = Cellular Toxicity (caspase-3) N2a (AID 665);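 further: compound exposure lasted 16 h at 37 °C before readout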
Method in brief: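 Mouse N2a neuroblastoma cells, 1500 per well, treated 16 h at 37 °C in complete medium; caspase-3/7 activity by Caspase-Glo luminescence after 1 h. Normalized to DMSO and 10 uM staurosporine; AC50 from Hill fits.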

[12] = Cellular Toxicity (caspase-3) NIH 3T3 (AID 666);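 further: caspase signal read after 16 h compound exposure; 0% = DMSO basal and 100% = 100 µM tamoxifen stimulation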
Method in brief: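 Mouse NIH 3T3 fibroblasts (1000/well) treated 16 h at 37 C; caspase-3/7 activity measured by Caspase-Glo 3/7 luminescence after 20 min. Normalized to DMSO and 100 uM tamoxifen; AC50 from Hill fits.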

[13] = Cellular Toxicity (caspase-3) Renal Proximal Tubule (AID 667);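 further: cells exposed to compound for 16 hours at 37 °C before detection; 0% = DMSO basal and 100% = 10 µM staurosporine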
Method in brief: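 In qHTS format, rat primary proximal tubule cells seeded at 1000 per well are exposed to compounds for 16 hours at 37 °C. An increase in Caspase-Glo 3/7 luminescence indicates caspase activation.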

[14] = Cell Viability - LYMP2-001 (AID 921);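 further: series mostly up to about 92 µM; cells exposed to compound for 24 h at 37 °C; 0% = DMSO only and full inhibition = tetraoctylammonium bromide control wells; nearly all actives have a fitted effect of over 70% in size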
Method in brief: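 qHTS, 1536-well; lymphoblastoid cells, 24 hr compound, 37 C; ATP by CellTiter-Glo, 30 min RT; luminescence; Hill-fit AC50.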

[15] = target: Peroxisome proliferator-activated receptor alpha (Homo sapiens) (UniProt Q07869); assay: qHTS assay for small molecule agonists of the peroxisome proliferator-activated receptor alpha (PPARalpha) signaling pathway (AID 651778); conditions: PathHunter PPARalpha complementation, chemiluminescence, 6 h; hits give high values; further: % of control where 0% means no effect
Chain of Peroxisome proliferator-activated receptor alpha (Homo sapiens) (Q07869 whole entry, looked up): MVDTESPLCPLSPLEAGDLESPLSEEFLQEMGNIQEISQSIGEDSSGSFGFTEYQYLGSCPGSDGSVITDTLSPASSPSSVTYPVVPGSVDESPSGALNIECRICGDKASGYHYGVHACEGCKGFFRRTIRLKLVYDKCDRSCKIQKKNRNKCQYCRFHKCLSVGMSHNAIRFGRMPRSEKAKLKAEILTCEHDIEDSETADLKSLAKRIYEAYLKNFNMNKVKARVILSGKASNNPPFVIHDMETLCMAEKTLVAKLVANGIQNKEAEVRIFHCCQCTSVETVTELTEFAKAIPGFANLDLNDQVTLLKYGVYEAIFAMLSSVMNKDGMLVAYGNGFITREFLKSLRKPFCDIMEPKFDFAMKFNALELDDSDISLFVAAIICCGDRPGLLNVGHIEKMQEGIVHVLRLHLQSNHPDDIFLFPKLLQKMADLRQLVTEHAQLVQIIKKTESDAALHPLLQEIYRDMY
Method in brief: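 Chemiluminescence from complemented enzyme reported PPARalpha activation in cells after 6 hr of compound treatment at 37 C. The detection reagent was incubated for 60 min at room temperature, and compounds were scored as agonists.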

[16] = qHTS assay for small molecule agonists of the antioxidant response element (ARE) signaling pathway measured by Nrf2-dependant transcriptional activity (AID 720636; active means well fitted curve in the direction sought with a large enough effect in the repeat runs; an effect the other way counts as inactive or inconclusive;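 further: HepG2 cells with an ARE-driven luciferase reporter; % of control where 0% means no effect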)
Method in brief: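 Cells: ARE-luc HepG2 with Nrf2-responsive luciferase. Medium contained 1% dialyzed FBS. Compound exposure lasted 16 hr at 37 C and 5% CO2, followed by ONE-Glo luciferase detection.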

[17] = qHTS assay for small molecule antagonists of the retinoid-related orphan receptor gamma (ROR-gamma) signaling pathway - cell viability counter screen (AID 720652; active means well fitted curve in the direction sought with a large enough effect in the repeat runs; an effect the other way counts as inactive or inconclusive;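 further: CHO reporter cells with doxycycline-induced ROR-gamma expression; series mostly up to about 92 µM; compound exposure lasted 16 hr before ATP read; on the % scale 0 is the no-effect control and ±100 the full control effect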)
Method in brief: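 CHO cells carrying TET-inducible ROR and RORE-luciferase reporter, plated 5 hr, then dosed with compound plus doxycycline. After 16 hr at 37 C, viability read as intracellular ATP by CellTiter-Glo luminescence.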

[18] = qHTS assay for small molecule agonists of the antioxidant response element (ARE) signaling pathway measured by Nrf2-dependant transcriptional activity - cell viability counter screen (AID 720653; active means well fitted curve in the direction sought with a large enough effect in the repeat runs; an effect the other way counts as inactive or inconclusive; further: on the % scale 0 is the no-effect control and ±100 the full control effect); conditions: ARE-bla HepG2 viability, CellTiter-Glo ATP luminescence, 16 h; hits give low values
Method in brief: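 Cytotoxicity counter screen: intracellular ATP quantified by CellTiter-Glo luminescence in the same ARE-bla HepG2 plates, after 16 h compound exposure and a 2 h beta-lactamase substrate step.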

[19] = qHTS assay for cell viability of HEK293 cells (AID 743288); conditions: ATP luminescence (CellTiter-Glo), 18 h, hits give low values; further: on the % scale 0 is the no-effect control and ±100 the full control effect; nearly all actives have a fitted effect of over 50% in size
Method in brief: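 The Tox21 protocol used parental HEK293 cells treated for 18 h at 37 C with compounds delivered by pintool; ATP-coupled luminescence after 30 min at room temperature gave viability.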

[20] = qHTS assay for cell viability of the p53RE-bla HCT-116 cell line (AID 743292); further: potency means the concentration at half of the fitted maximal effect; nearly all actives have a fitted effect of over 55% in size
Method in brief: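 HCT-116 p53RE-bla cells seeded 4,000/well; 5 h at 37 C; compound (DMSO) added; 16 h at 37 C; CellTiter-Glo added, 30 min RT; luminescence read.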

CC(C)(c1cc(Br)c(O)c(Br)c1)c1cc(Br)c(O)c(Br)c1
inactive: outcome [1] | outcome [2] | outcome [3] | outcome [4] | outcome [5] | outcome [6] | outcome [7] | outcome [8] | outcome [9] | outcome [10] | outcome [11] | outcome [12] | outcome [13] | outcome [14] | max response [15] -7.23% and -3.95% and -1.86% | outcome [16] | outcome [17] | max response [18] 4.4% and -1.06% and -0.187% | max response [19] 5.04% and -1.46% and -3.35%
active: Potency [20] 44.7 µM
